# Measured values taken from PubChem BioAssay (NCI).
# The panel holds about 83,000 compounds, 20% with a hit somewhere; the sample as a whole holds those more often.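 Note: values are percent growth. 100 is the growth of untreated cells, values between 100 and 0 indicate rising inhibition; between -100 and 0 indicates cell death.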 Calls of active or inactive are those of the source. How the source made its calls: active means growth percent below 10; inactive means the rest.
# Tested on: SR leukemia
# Experiment: NCI-60 one-dose screen, 48 h (100 = growth as untreated, 0 = no growth, -100 = all killed)
# Conditions: 10 µM unless noted
row,Compound,growth
1,COc1ccc(/C=N/NC(=O)Cn2c(-c3ccc(S(C)(=O)=O)cc3)nc3ccccc32)cc1,100% (inactive)
2,CN(C)CCCn1c2c(c3ccncc3c1=O)C(=O)c1ccccc1-2,-26% (active)
3,OC1(c2ccccc2)c2ccccc2N(c2ccccc2)c2ccc(Cl)cc21 (stereo not given),-28.7% (active)
4,CC1(/C=C/c2ccc(-c3ccccc3)cc2)CCn2cnc3ncnc(c32)N1O (stereo not given),18.3% (inactive)
5,C=C1C(=O)O[C@H]2[C@H]1CC/C(COC(=O)/C=C\C(=O)NCc1ccc(Cn3c(=O)sn(CCCCl)c3=O)cc1)=C\CC[C@@]1(C)O[C@@H]21,66.5% (inactive)
6,C#Cc1cccc(NC(=O)C2CCCCN2C(=O)CCl)c1 (stereo not given),2.64% [8.25 µM] (active)
7,O=C1CCCC1[n+]1ccccc1 (stereo not given),127% (inactive)
8,N#C/C(=C\c1ccc(-c2cccc(Cl)c2)o1)C(=O)Nc1ncc(Cc2ccc(Cl)cc2)s1,29.9% (inactive)
9,O=S(O)c1cc(Cl)cc(Cl)c1OCc1ccccc1,92.6% (inactive)
10,O=C(C1=Cc2cc3ccccc3n2Cc2cnnn21)c1ccc(F)cc1,87.6% (inactive)
11,CC(C)Cc1nc(Nc2ccccc2)[nH]c(=O)c1C#N,34.2% (inactive)
12,C[N+]1=C(/C=C/c2ccccc2Cl)C(C)(C)c2ccccc21,18.2% (inactive)
13,CSc1ccc(N2C(=N)C(=S)N(c3ccc(C)cc3)C2=O)cc1,80.3% (inactive)
14,CC[C@H](Nc1nc(N)nc(C)c1C#N)c1nc2cccc(CN(C)c3ncc(C(=O)NO)cn3)c2c(=O)n1-c1ccccc1,14.1% (inactive)
15,CC(C)CCC[C@@H](C)[C@H]1CC[C@H]2[C@@H]3CC=C4c5sc(Nc6cc(C(F)(F)F)cc(C(F)(F)F)c6)nc5CC[C@]4(C)[C@H]3CC[C@]12C,106% (inactive)
16,N#CC1=C(N)Oc2c(sc3c(F)cccc23)C1c1ccc([N+](=O)[O-])cc1 (stereo not given),5.1% (active)
17,c1ccc(-c2c(-c3ccccc3)[n+](Cc3ccc4ccccc4c3)cn2Cc2ccc3ccccc3c2)cc1,-74.5% (active)
18,O=C(CSc1nnnn1-c1ccccc1)Nc1ccc(Oc2ccccc2)cc1,7.48% (active)
19,Cc1ccc2c(c1)nc(C)n2-c1ncnc2c1CC(C)c1cc(O)ccc1N2C (stereo not given),6.97% (active)
20,Fc1ccc2[nH]cc(-c3nc(-c4c[nH]c5c(Cl)nccc45)cs3)c2c1,13.3% (inactive)

row,Compound,growth
1,COc1ccc(Oc2ccc(/C=C/C(=O)c3ccc(OC)c(OC)c3)cc2)cc1,50.9% (inactive)
2,CCCCC#Cc1c(I)n(C2OC(CO[Si](C)(C)C(C)(C)C)C3OC(C)(C)OC32)c(=O)n(C(=O)c2ccccc2)c1=O (stereo not given),5.85% (active)
3,O=C(N/N=C/c1ccc(Cl)cc1)c1ccc(NC(=O)c2ccccn2)cc1,43.3% (inactive)
4,COc1cc(-c2cc(-c3ccc(Nc4nc(Nc5ccc(Cl)cc5)nc(Nc5ccc(Cl)cc5)n4)cc3)no2)cc(OC)c1OC,15.7% (inactive)
5,NCCCNc1nc2ccccc2c2c(=O)c3cc(Cl)ccc3sc12,-44.3% (active)
6,Cc1ccc(OCCOCCOCCOCCOCCOc2ccc(C)n(O)c2=S)c(=S)n1O,4.81% (active)
7,CC1(C)CC(=O)C2=C(C1)C(c1ccc(Cl)cc1)n1ncc(C#N)c1N2 (stereo not given),109% (inactive)
8,CN(C)/C(N)=N/N=C(\c1ccccc1)c1ccccn1,85.5% (inactive)
9,c1ccc(Nc2nc3c(s2)CCc2c[nH]cc2-3)nc1,75.8% (inactive)
10,COc1cc2c(cc1OCCCN1CCN(C(=S)SCCC(C#N)(c3ccccc3)c3ccccc3)CC1)N=C[C@@H]1CCCN1C2=O,-37.6% (active)
11,O=C(NCCCCCCNC(=O)OCc1ccc2c(Cl)cc(Cl)c(O)c2n1)OCc1ccc2c(Cl)cc(Cl)c(O)c2n1,4.84% (active)
12,O=C(/C=C/c1ccccc1)N(C1CCCCC1)C1CCCCC1,83.8% (inactive)
13,C=CCn1cc(-c2nc3ccccc3s2)c2cc(-c3ccc4c5c(cccc35)C(=O)N(CCO)C4=O)ccc21,104% (inactive)
14,COc1cc(/C=C/C(=O)c2cccc(-n3cc(-c4ccc(Cl)cc4)[nH]c3=O)c2)ccc1O,33% (inactive)
15,O=C1Nc2ccc(Cl)cc2/C1=C/c1ccc[nH]1,50.4% (inactive)
16,Cn1c2ccccc2c2c3c(c4c5cc(Br)ccc5n(C)c4c21)C(=O)N(O)C3=O,18.6% (inactive)
17,O=S(=O)(NCCNc1nccc(-c2c(-c3ccc(F)c(O)c3)nc3sccn23)n1)c1ccc(Cl)cc1,9.79% (active)
18,Cc1ccc(OCCOCCOCCOc2ccc(C)n(O)c2=S)c(=S)n1O,25.6% (inactive)
19,C[C@@H]1NC(=O)[C@H](Cc2ccccc2)N(Cc2cccnc2)C1=O,96.9% (inactive)
20,C=CC(CC(c1ccccc1)(c1ccccc1)c1ccccc1)N(CC)CC (stereo not given),-6.97% (active)

# Tested on: RPMI-8226 leukemia
# Experiment: as above
# Conditions: 10 µM unless noted
row,Compound,growth
1,COc1ccc(/C=N/NC(=O)Cn2c(-c3ccc(S(C)(=O)=O)cc3)nc3ccccc32)cc1,105% (inactive)
2,CN(C)CCCn1c2c(c3ccncc3c1=O)C(=O)c1ccccc1-2,-22.7% (active)
3,OC1(c2ccccc2)c2ccccc2N(c2ccccc2)c2ccc(Cl)cc21 (stereo not given),-6.58% (active)
4,CC1(/C=C/c2ccc(-c3ccccc3)cc2)CCn2cnc3ncnc(c32)N1O (stereo not given),21.3% (inactive)
5,C=C1C(=O)O[C@H]2[C@H]1CC/C(COC(=O)/C=C\C(=O)NCc1ccc(Cn3c(=O)sn(CCCCl)c3=O)cc1)=C\CC[C@@]1(C)O[C@@H]21,44.9% (inactive)
6,C#Cc1cccc(NC(=O)C2CCCCN2C(=O)CCl)c1 (stereo not given),-38.4% [8.25 µM] (active)
7,O=C1CCCC1[n+]1ccccc1 (stereo not given),103% (inactive)
8,N#C/C(=C\c1ccc(-c2cccc(Cl)c2)o1)C(=O)Nc1ncc(Cc2ccc(Cl)cc2)s1,81.1% (inactive)
9,O=S(O)c1cc(Cl)cc(Cl)c1OCc1ccccc1,93.1% (inactive)
10,O=C(C1=Cc2cc3ccccc3n2Cc2cnnn21)c1ccc(F)cc1,92.4% (inactive)
11,CC(C)Cc1nc(Nc2ccccc2)[nH]c(=O)c1C#N,25.1% (inactive)
12,C[N+]1=C(/C=C/c2ccccc2Cl)C(C)(C)c2ccccc21,66.9% (inactive)
13,CSc1ccc(N2C(=N)C(=S)N(c3ccc(C)cc3)C2=O)cc1,89% (inactive)
14,CC[C@H](Nc1nc(N)nc(C)c1C#N)c1nc2cccc(CN(C)c3ncc(C(=O)NO)cn3)c2c(=O)n1-c1ccccc1,4.89% (active)
15,CC(C)CCC[C@@H](C)[C@H]1CC[C@H]2[C@@H]3CC=C4c5sc(Nc6cc(C(F)(F)F)cc(C(F)(F)F)c6)nc5CC[C@]4(C)[C@H]3CC[C@]12C,106% (inactive)
16,N#CC1=C(N)Oc2c(sc3c(F)cccc23)C1c1ccc([N+](=O)[O-])cc1 (stereo not given),-9.41% (active)
17,c1ccc(-c2c(-c3ccccc3)[n+](Cc3ccc4ccccc4c3)cn2Cc2ccc3ccccc3c2)cc1,-54.9% (active)
18,O=C(CSc1nnnn1-c1ccccc1)Nc1ccc(Oc2ccccc2)cc1,117% (inactive)
19,Cc1ccc2c(c1)nc(C)n2-c1ncnc2c1CC(C)c1cc(O)ccc1N2C (stereo not given),30.3% (inactive)
20,Fc1ccc2[nH]cc(-c3nc(-c4c[nH]c5c(Cl)nccc45)cs3)c2c1,48.5% (inactive)

row,Compound,growth
1,COc1ccc(Oc2ccc(/C=C/C(=O)c3ccc(OC)c(OC)c3)cc2)cc1,54.7% (inactive)
2,CCCCC#Cc1c(I)n(C2OC(CO[Si](C)(C)C(C)(C)C)C3OC(C)(C)OC32)c(=O)n(C(=O)c2ccccc2)c1=O (stereo not given),-55.2% (active)
3,O=C(N/N=C/c1ccc(Cl)cc1)c1ccc(NC(=O)c2ccccn2)cc1,62.1% (inactive)
4,COc1cc(-c2cc(-c3ccc(Nc4nc(Nc5ccc(Cl)cc5)nc(Nc5ccc(Cl)cc5)n4)cc3)no2)cc(OC)c1OC,7.63% (active)
5,NCCCNc1nc2ccccc2c2c(=O)c3cc(Cl)ccc3sc12,-37.9% (active)
6,Cc1ccc(OCCOCCOCCOCCOCCOc2ccc(C)n(O)c2=S)c(=S)n1O,11.5% (inactive)
7,CC1(C)CC(=O)C2=C(C1)C(c1ccc(Cl)cc1)n1ncc(C#N)c1N2 (stereo not given),96% (inactive)
8,CN(C)/C(N)=N/N=C(\c1ccccc1)c1ccccn1,92.1% (inactive)
9,c1ccc(Nc2nc3c(s2)CCc2c[nH]cc2-3)nc1,89% (inactive)
10,COc1cc2c(cc1OCCCN1CCN(C(=S)SCCC(C#N)(c3ccccc3)c3ccccc3)CC1)N=C[C@@H]1CCCN1C2=O,-19.3% (active)
11,O=C(NCCCCCCNC(=O)OCc1ccc2c(Cl)cc(Cl)c(O)c2n1)OCc1ccc2c(Cl)cc(Cl)c(O)c2n1,-17.4% (active)
12,O=C(/C=C/c1ccccc1)N(C1CCCCC1)C1CCCCC1,51.8% (inactive)
13,C=CCn1cc(-c2nc3ccccc3s2)c2cc(-c3ccc4c5c(cccc35)C(=O)N(CCO)C4=O)ccc21,99.3% (inactive)
14,COc1cc(/C=C/C(=O)c2cccc(-n3cc(-c4ccc(Cl)cc4)[nH]c3=O)c2)ccc1O,5.06% (active)
15,O=C1Nc2ccc(Cl)cc2/C1=C/c1ccc[nH]1,101% (inactive)
16,Cn1c2ccccc2c2c3c(c4c5cc(Br)ccc5n(C)c4c21)C(=O)N(O)C3=O,10.8% (inactive)
17,O=S(=O)(NCCNc1nccc(-c2c(-c3ccc(F)c(O)c3)nc3sccn23)n1)c1ccc(Cl)cc1,-11.1% (active)
18,Cc1ccc(OCCOCCOCCOc2ccc(C)n(O)c2=S)c(=S)n1O,31.2% (inactive)
19,C[C@@H]1NC(=O)[C@H](Cc2ccccc2)N(Cc2cccnc2)C1=O,105% (inactive)
20,C=CC(CC(c1ccccc1)(c1ccccc1)c1ccccc1)N(CC)CC (stereo not given),38.2% (inactive)
